This is one part of a sample in which hits are shown more often than they occur.
PD-1 reversal: reversal of PD-1 mediated T-cell inhibition; primary human CD4 T cells, PD-L1 beads, CellTiter-Glo 96 h; activation, % (test concentration not listed); 29,000 tested, under 10 active; call rule not given here;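 further: 0% = median vehicle wells and 100% = positive control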
ROS inducer: inducers of reactive oxygen species in cancer cells. U2OS ROS induction, H2DCF-DA fluorescence. ROS induction (% of piperlongumine), % at 10 µM. actives 2% (n = 46,000). AID 624156; in the data active means ROS induction above about 79%, passing the limit was not always enough;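 further: 0% = DMSO vehicle median and 100% = reference compound median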
YB-1 expr inh: YB-1 expression inhibition. U2OS, qRT-PCR YB-1 vs CDIP delta delta Cp, 16 h; hits give high values; zero = DMSO, each unit about twofold. delta delta Cp (YB-1 minus CDIP) (no concentration beside the values). actives 0.37% (n = 30,000). AID 434959;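 active means delta delta Cp rounded down to an integer at or above 3, about 3 SD of DMSO wells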;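 further: higher means less YB-1 transcript or more CDIP transcript relative to DMSO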
NOMO-1 viab: STK33 inhibitor candidate reducing NOMO-1 cell viability; NOMO-1 AML viability, CellTiter-Glo luminescence, 72 h; inhibition, % (no concentration beside the values); actives 7.5% (n = 37,000); AID 2330; in the data active means inhibition above about 80%
MITF inh: blocks MITF activity; TRPM1 promoter luciferase, luminescence, 24 h; inhibition, % (no concentration beside the values); actives 0.28% (n = 37,000); in the data active means inhibition above about 85%;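 further: human melanocyte line stably carrying TRPM1 promoter luciferase reporter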
* = called active by the depositor; ? = inconclusive; . = not tested or not shown.

SMILES	PD-1 reversal	ROS inducer	YB-1 expr inh	NOMO-1 viab	MITF inh
CC1CCCC(C)N1CCCNC(=O)C1CCN(c2ncnc3c2sc2cccc(F)c23)CC1 (configuration not stated)	.	41.7	.	.	.
Cc1onc(-c2c(Cl)cccc2Cl)c1NC(=O)N(C)C	.	-9.5	.	.	.
Cc1ccc(OCC(=O)Nc2cccc(-c3nc4ccccc4[nH]3)c2)cc1	0.4	-2.5	.	7.2	-66.1
Cc1coc(C)c1C(=O)CC1(O)C(=O)N(Cc2cccc3ccccc23)c2ccccc21 (configuration not stated)	1.0	6.6	.	40.0	26.7
C=CCNC(=O)[C@@H]1[C@H]2C(=O)O[C@H](c3ccccc3)[C@H](c3ccccc3)N2[C@H](c2ccccc2OCCO)[C@@]12C(=O)N(C(=O)OCCOC)c1ccccc12	.	183.4*	-0.196	.	.
Cc1ccc(-c2cc(C(F)(F)F)n3nc(C(=O)NCc4ccco4)cc3n2)cc1	-0.5	38.7	.	10.6	5.6
CC(C)(C)c1ccc(-c2nnc(-c3ccccc3NC(=O)CCC(=O)O)o2)cc1	.	73.2	.	.	.
C[C@@H]1CCCCO[C@H](CN(C)C(=O)CCCN(C)C)[C@@H](C)CN([C@H](C)CO)C(=O)c2cc(NS(=O)(=O)c3ccccc3)ccc2O1	0.9	-17.5	4.89*	3.1	0.6
C[C@@H]1CN([C@H](C)CO)C(=O)Cc2cc(NC(=O)Cc3ccccc3)ccc2O[C@@H]1CN(C)Cc1ccc(-c2ccccc2)cc1	-9.1	203.4*	0.282	?	17.9
O=C(N/N=C/c1cccnc1Br)c1ccccc1O	.	-0.8	0.12	.	.
c1csc(-c2nnc(CSc3cccc4cccnc34)o2)c1	-6.2	-7.4	0.0247	112.3*	-29.8
C[C@@H]1CN([C@H](C)CO)C(=O)c2cccc(NC(=O)CCCCCC(=O)Nc3ccccc3N)c2O[C@@H]1CN(C)Cc1ccc2c(c1)OCO2	0.3	-5.5	0.0247	68.4	13.7
C[C@H]1CN([C@@H](C)CO)C(=O)c2cccc(NC(=O)Nc3ccc(C(F)(F)F)cc3)c2O[C@H]1CN(C)C(=O)Nc1ccc2c(c1)OCO2	.	58.1	-0.0963	92.3*	-0.9
COc1ccc(S(=O)(=O)Nc2ccc3c(c2)CC(=O)N([C@H](C)CO)C[C@@H](C)[C@@H](CN(C)CC2CC2)O3)cc1	0.6	2.5	-0.593	4.9	-12.1
CC1(C)Cc2c(c(N3CCOCC3)nc3sc4c(=O)[nH]nnc4c23)CO1	-5.3	73.4	.	4.3	-5.6
COc1ccc(S(=O)(=O)Nc2ccc3c(c2)CC(=O)N([C@H](C)CO)C[C@@H](C)[C@@H](CN(C)C(=O)Nc2ccc4c(c2)OCO4)O3)cc1	0.7	9.6	-0.143	10.0	1.4
Cc1cc(C)c(C#N)c(SCC(O)CSc2ccc(Cl)cc2)n1 (configuration not stated)	0.4	-10.2	.	9.6	-15.0
COc1ccc(CN2C(=O)C(O)(CC(=O)c3ccco3)c3ccccc32)cc1OC (configuration not stated)	.	.	.	118.2*	0.7
C[C@@H]1CN([C@H](C)CO)C(=O)Cc2cc(NC(=O)C3CC3)ccc2O[C@@H]1CN(C)Cc1ccc(Cl)c(Cl)c1	-2.7	163.8*	-0.231	25.6	8.9
O=[N+]([O-])c1ccccc1-c1ccc(-c2nn3c(-c4ccccc4)nnc3s2)o1	-1.8	174.0*	.	64.8	-42.2
C[C@@H]1CN([C@@H](C)CO)C(=O)c2cc(NC(=O)Nc3ccc(C(F)(F)F)cc3)ccc2O[C@@H]1CN(C)CC1CCCCC1	-6.7	12.0	-0.251	118.3*	-4.9
CC(C)NC(=O)Nc1ccc2c(c1)CC(=O)N([C@H](C)CO)C[C@H](C)[C@H](CN(C)Cc1ccc(Oc3ccccc3)cc1)O2	-2.5	15.1	0.214	?	10.9
C[C@@H]1CCCCO[C@@H](CN(C)C(=O)Nc2cccc3ccccc23)[C@@H](C)CN([C@H](C)CO)C(=O)c2cc(NS(=O)(=O)c3ccc(Cl)cc3)ccc2O1	.	107.3*	-0.298	101.5*	23.8
Cc1ccc(CN2C(=O)C(O)(CC(=O)c3c(C)coc3C)c3cc(Cl)ccc32)cc1 (configuration not stated)	0.8	2.8	.	127.6*	42.8
C[C@@H]1CN([C@H](C)CO)C(=O)c2cccc(NC(=O)Nc3ccc(C(F)(F)F)cc3)c2O[C@@H]1CN(C)C(=O)Nc1ccccc1	-4.0	29.8	-2.88	104.8*	13.1
SMILES	PD-1 reversal	ROS inducer	YB-1 expr inh	NOMO-1 viab	MITF inh
C[C@@H]1CN([C@@H](C)CO)C(=O)c2cccc(NC(=O)NC3CCCCC3)c2O[C@H]1CN(C)CC1CCCCC1	-1.9	11.4	-0.389	102.3*	30.2
COc1ccc(CN(C)C[C@@H]2OCCCC[C@@H](C)Oc3ccc(NC(=O)Nc4ccc(OC)cc4)cc3C(=O)N([C@H](C)CO)C[C@@H]2C)cc1	0.2	41.2	0.319	22.4	7.3
C[C@H](CO)N1C[C@H](C)[C@H](CN(C)C(=O)Nc2ccc(F)cc2)Oc2ccc(NS(=O)(=O)c3ccc(Cl)cc3)cc2CC1=O	-0.2	88.8*	-0.00925	29.1	-0.6
C[C@H](CO)N1C[C@H](C)[C@H](CN(C)Cc2ccc(Cl)c(Cl)c2)Oc2ccc(NC(=O)C3CC3)cc2CC1=O	0.1	6.3	0.395	20.8	-6.9
C=CCOC(=O)[C@H]1[C@@H]2C(=O)O[C@@H](c3ccccc3)[C@@H](c3ccccc3)N2[C@@H](c2ccc(OCCOC(=O)[C@@H]3C[C@@H]4C(=O)NCC(=O)N4[C@@H]3c3ccc(O)cc3)cc2)[C@]12C(=O)Nc1ccccc12	.	115.7*	0.068	.	.
C[C@H](CO)N1C[C@H](C)[C@H](CN(C)Cc2ccc(C(F)(F)F)cc2)Oc2c(NC(=O)Nc3ccccc3)cccc2C1=O	.	11.7	-0.034	47.7	1.0
Cc1cc(C)nc(/N=C2\NC(=O)CC(C(=O)O)N2c2ccc(F)c(Cl)c2)n1 (configuration not stated)	0.9	1.7	.	-7.9	-4.8
COCCOC(=O)N1C(=O)[C@@]2(c3ccccc31)[C@H](C(N)=O)[C@H]1C(=O)O[C@H](c3ccccc3)[C@H](c3ccccc3)N1[C@@H]2c1ccccc1OCCO	.	72.9	-0.253	.	.
Cc1ccc(S(=O)(=O)Nc2ccc3c(c2)CC(=O)N([C@H](C)CO)C[C@@H](C)[C@@H](CN(C)Cc2ccc(-c4ccccc4)cc2)O3)cc1	0.4	13.1	-0.0667	10.6	2.1
COC(=O)c1ccc(NC(=O)CN2C(=O)C3C4CC(c5ccccc5)C(C4)C3C2=O)cc1 (configuration not stated)	.	.	.	49.3	-9.2
COc1cc(-c2cc(=O)c3c(O)c(OC)c(OC)c(OC)c3o2)cc(OC)c1OC	2.0	99.0*	-0.351	11.7	-43.2
O=C1CC(O)[C@H]2[C@@H]3N1c1ccccc1[C@@]31CCN3C/C(=C/CO)[C@@H]2C[C@H]31 (some centres not stated)	.	-4.9	0.207	.	.
CCn1c2ccccc2c2cc(NC(=O)CCCN3C(=O)c4ccccc4C3=O)ccc21	4.4	-16.5	.	-3.5	-8.5
C=CCNC(=O)[C@H]1[C@@H]2C(=O)O[C@@H](c3ccccc3)[C@@H](c3ccccc3)N2[C@@H](c2ccccc2OCCO)[C@]12C(=O)N(C(=O)OCCOC)c1ccccc12	.	177.9*	0.0901	.	.
